# Results as given in PubChem BioAssay (Tox21).
# Unmarked numbers belong to inactive results. Results filed as inconclusive are left out. Entries that show only a call come without a potency. The source made the active and inactive calls. Unless noted, the call rests on the fitted dose curve.
# What was measured:
# [1] = Nuclear factor erythroid 2-related factor 2/antioxidant responsive element (Nrf2/ARE) small molecule agonists: qHTS cell viability counter screen in human keratinocytes (AID 1919968; active means well fitted curve in the direction sought with a large enough effect in the repeat runs; an effect the other way counts as inactive or inconclusive; further: nearly all actives have a fitted effect of over 55% in size)
# Outline: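 After a 5 h attachment period, ARE-reporter keratinocytes were dosed with compounds in DMSO and then cultured 23 h at 37 C. Cell viability came from CellTiter-Fluor signal read after a further 1 h.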
# [2] = Nuclear factor erythroid 2-related factor 2/antioxidant responsive element (Nrf2/ARE) small molecule agonists: luciferase reporter gene qHTS assay in human keratinocytes (AID 1919969); further: nearly all actives have a fitted effect of over 35% in size; further: potency means the concentration at half of the fitted maximal effect
# [3] = molecular target: Gonadotropin-releasing hormone receptor (Homo sapiens) (UniProt P30968); experiment: Human gonadotropin-releasing hormone receptor (GnRHR) small molecule agonists, calcium flux assay in GnRHR-HEK293 cells (AID 1920063); further: nearly all actives have a fitted effect of over 35% in size
# Outline: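 We seeded human GnRHR-expressing HEK293 cells for 18 hours, loaded them with calcium dye for an hour at 37 C, added test compounds, and recorded fluorescence intensity kinetically for three minutes.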
# [4] = molecular target: KiSS-1 receptor (Homo sapiens) (UniProt Q969F8); experiment: Human kisspeptin (KISS1R) small molecule agonists, calcium flux assay in KISS1R-HEK293 cells (AID 1920064; active means well fitted curve in the direction sought with a large enough effect in the repeat runs; an effect the other way counts as inactive or inconclusive)
# Outline: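 Kinetic calcium assay, 1 s sampling over 3 min at Ex/Em 480/540, in HEK293 cells engineered with human KISS1R; compounds delivered in DMSO after 1 h dye loading.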
# [5] = G protein-coupled receptor (GPCR) small molecule agonists, calcium flux assay: HEK293 wild type cell line counter screen (AID 1920065)
# Outline: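 Calcium-sensitive dye, loaded 1 h at 37 C into cells cultured 18 h, reports compound-evoked calcium release as fluorescence (Ex/Em 480/540), measured over 3 min. Agonist mode; 15-point titrations, triplicate.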
# [6] = p53 small molecule agonists, cell-based qHTS assay with human liver microsomes (AID 1963577)
# Outline: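 Cells carrying a p53-responsive bla reporter were rested 5 h (37 C, 5% CO2) before compound transfer. Human liver microsomes plus NADPH, 0.5 mg/mL final apiece, supplied metabolism during the 16 h 37 C exposure.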
# [7] = p53 small molecule agonists, cell-based qHTS assay with rat liver microsomes (AID 1963578)
# Outline: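 Fluorescence from a beta-lactamase reporter under a p53 response element was measured after cells had been incubated 16 h at 37 C with test compound and rat liver microsomes plus NADPH (0.5 mg/mL final each).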
# [8] = p53 small molecule agonists, cell-based qHTS assay with human liver microsomes: qHTS cell viability counter screen (AID 1963579); further: nearly all actives have a fitted effect of over 45% in size
# Outline: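 Seed p53RE-bla cells at 4,000 per well; incubate 5 h at 37 C; add compound, human liver microsomes and NADPH; incubate 16 h at 37 C; add CellTiter-Glo; after 30 min at room temperature, read luminescence.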
# [9] = p53 small molecule agonists, cell-based qHTS assay with rat liver microsomes: qHTS cell viability counter screen (AID 1963580); further: nearly all actives have a fitted effect of over 45% in size
# Outline: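 In HCT-116 cells carrying a p53 response element-bla reporter, compounds were metabolically activated in situ by rat liver microsomes with NADPH over 16 h. Cell ATP content then served as the cytotoxicity measure.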
# [10] = p53 small molecule agonists, cell-based qHTS assay: qHTS cell viability counter screen (AID 1963581); further: nearly all actives have a fitted effect of over 45% in size
# Outline: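 Following 5 h attachment, HCT-116 p53RE-bla cells took up compound for 16 h at 37 C; the reporter was read with B/G FRET substrate (2 h RT), and viability then via CellTiter-Glo ATP luminescence.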
# [11] = p53 small molecule agonists, cell-based qHTS assay (AID 1963582; active means well fitted activation curve with a large enough effect in the signal ratio in the repeat runs, not every such curve was filed as active; the % refers to the signal ratio)
# Outline: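 In this cell-based concentration-response screen, a p53 response element drives beta-lactamase; cells received DMSO-borne compounds after 5 h culture and were incubated a further 16 h before FRET substrate development.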
# [12] = molecular target: 5-hydroxytryptamine receptor 2A (Homo sapiens) (UniProt P28223); experiment: 5-hydroxytryptamine receptor 2A (HTR2A) small molecule antagonists, cell-based qHTS assay (AID 1963586); further: nearly all actives have a fitted effect of over 45% in size
# Outline: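 Antagonist-mode intracellular calcium assay: DOI (4 nM) added after 5 min compound pre-incubation at room temperature to dye-loaded HTR2A-CHO cells. Fluorescence followed for 3 min, sampled every second.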
# [13] = molecular target: 5-hydroxytryptamine receptor 2A (Homo sapiens) (UniProt P28223); experiment: 5-hydroxytryptamine receptor 2A (HTR2A) small molecule agonists, cell-based qHTS assay (AID 1963587); further: nearly all actives have a fitted effect of over 30% in size
# Outline: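 HTR2A-CHO cells, plated 18 h at 37 C/5% CO2, dye-loaded 1 h at 37 C; compounds in DMSO added by pin tool (agonist mode). Intracellular calcium flux read as kinetic fluorescence on FDSS over 2 min at 1 s intervals.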
# [14] = molecular target: Muscarinic acetylcholine receptor M1 (Homo sapiens) (UniProt P11229); experiment: Cholinergic receptor muscarinic 1 (CHRM1) small molecule antagonists, cell-based qHTS assay (AID 1963588); further: nearly all actives have a fitted effect of over 40% in size
# Outline: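 CHRM1-CHO calcium-flux assay, antagonist mode. Cells were seeded 18 h, dye-loaded 1 h at 37 C and given compound for 5 min at RT, then acetylcholine was added at 50nM. FDSS fluorescence was read 3 min; 15 concentrations, three runs.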
# [15] = molecular target: Muscarinic acetylcholine receptor M1 (Homo sapiens) (UniProt P11229); experiment: Cholinergic receptor muscarinic 1 (CHRM1) small molecule agonists, cell-based qHTS assay (AID 1963589); further: nearly all actives have a fitted effect of over 35% in size
# Outline: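 Measures agonist-induced intracellular calcium rise. Stable human CHRM1 CHO line, 1 h dye load at 37 C, compounds from DMSO, kinetic fluorescence read.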
# [16] = cAMP Responsive Elements (CRE) small molecule agonists, cell-based qHTS assay (AID 1963590)
# Outline: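 A CRE-responsive beta-lactamase reporter in HEK 293T cells was used. Treatment ran 3 h at 37 C; detection used LiveBLAzer B/G FRET substrate for 2 h at room temperature.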
# [17] = cAMP Responsive Elements (CRE) small molecule antagonists, cell-based qHTS assay (AID 1963591; active means well fitted inhibition curve with a large enough effect in the signal ratio in the repeat runs, not every such curve was filed as active; the % refers to the signal ratio)
# Outline: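 HEK293T cells carrying a CRE-driven beta-lactamase reporter receive compound and NKH477 (0.25 uM final) for 3 h. Fluorescence from LiveBLAzer B/G FRET substrate is read after 2 h at room temperature.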
# [18] = molecular target: Beta-2 adrenergic receptor (Homo sapiens) (UniProt P07550); experiment: Adrenergic beta2 receptor (ADRB2) small molecule antagonists, cell-based qHTS assay (AID 1963592); further: series mostly up to about 92 µM; nearly all actives have a fitted effect of over 50% in size
# Outline: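 Cells (CHO, stable ADRB2 overexpression) incubated 18-20hr at 37C; compounds added from DMSO; agonist mix (1nM isoproterenol, 100uM IBMX, 25uM Ro-20-1724) added; 0.5hr RT; d2-cAMP and anti-cAMP-cryptate added; 1hr RT; 665/615 nm read.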
# [19] = molecular target: Beta-2 adrenergic receptor (Homo sapiens) (UniProt P07550); experiment: Adrenergic beta2 receptor (ADRB2) small molecule agonists, cell-based qHTS assay (AID 1963593);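 further: CHO cells stably overexpressing human ADRB2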
# Outline: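 CHO cells stably over-expressing ADRB2 were plated overnight at 37C, then dosed with compounds plus a stimulation mix containing 100uM IBMX and 25uM Ro-20-1724 for 0.5hr at room temperature. cAMP was measured by HTRF competition, 1hr.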
# [20] = molecular target: D(2) dopamine receptor (Homo sapiens) (UniProt P14416); experiment: Dopamine D2 receptor (DRD2) small molecule agonists, cell-based qHTS assay (AID 1963594); further: nearly all actives have a fitted effect of over 35% in size
# Outline: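 HEK293 cells stably expressing DRD2 were cultured 24 h at 37 C, then given Ro20-1724 (0.1 mM final) and compounds for 10 min at room temperature. NKH477 (200nM) was then added for 30 min. cAMP was read by HTRF.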
# Chain of 5-hydroxytryptamine receptor 2A (Homo sapiens) (P28223 whole entry, looked up): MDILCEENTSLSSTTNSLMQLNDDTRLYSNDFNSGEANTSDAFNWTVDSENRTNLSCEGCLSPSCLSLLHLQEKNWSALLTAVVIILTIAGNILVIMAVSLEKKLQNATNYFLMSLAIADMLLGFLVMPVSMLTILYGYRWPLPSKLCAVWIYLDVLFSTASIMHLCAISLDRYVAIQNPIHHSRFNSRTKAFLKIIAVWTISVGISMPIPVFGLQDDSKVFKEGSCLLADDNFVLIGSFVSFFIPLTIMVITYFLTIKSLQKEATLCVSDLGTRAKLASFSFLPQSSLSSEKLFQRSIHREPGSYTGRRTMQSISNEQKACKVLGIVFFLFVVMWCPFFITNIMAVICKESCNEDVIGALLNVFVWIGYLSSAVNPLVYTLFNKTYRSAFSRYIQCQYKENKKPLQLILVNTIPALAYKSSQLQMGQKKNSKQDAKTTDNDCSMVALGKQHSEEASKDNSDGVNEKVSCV
# Chain of Beta-2 adrenergic receptor (Homo sapiens) (P07550 whole entry, looked up): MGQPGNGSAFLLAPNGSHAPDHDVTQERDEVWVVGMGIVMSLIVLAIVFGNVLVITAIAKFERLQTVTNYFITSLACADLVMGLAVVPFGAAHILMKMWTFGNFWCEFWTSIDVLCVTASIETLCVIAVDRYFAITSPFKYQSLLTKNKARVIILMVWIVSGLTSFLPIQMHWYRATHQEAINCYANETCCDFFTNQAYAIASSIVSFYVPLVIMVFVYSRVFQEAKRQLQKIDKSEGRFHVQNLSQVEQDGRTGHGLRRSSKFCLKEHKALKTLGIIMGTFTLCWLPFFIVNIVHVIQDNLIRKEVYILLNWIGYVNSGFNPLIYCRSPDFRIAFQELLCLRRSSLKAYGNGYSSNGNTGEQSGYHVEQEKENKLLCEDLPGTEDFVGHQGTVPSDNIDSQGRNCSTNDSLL
# Chain of KiSS-1 receptor (Homo sapiens) (Q969F8 whole entry, looked up): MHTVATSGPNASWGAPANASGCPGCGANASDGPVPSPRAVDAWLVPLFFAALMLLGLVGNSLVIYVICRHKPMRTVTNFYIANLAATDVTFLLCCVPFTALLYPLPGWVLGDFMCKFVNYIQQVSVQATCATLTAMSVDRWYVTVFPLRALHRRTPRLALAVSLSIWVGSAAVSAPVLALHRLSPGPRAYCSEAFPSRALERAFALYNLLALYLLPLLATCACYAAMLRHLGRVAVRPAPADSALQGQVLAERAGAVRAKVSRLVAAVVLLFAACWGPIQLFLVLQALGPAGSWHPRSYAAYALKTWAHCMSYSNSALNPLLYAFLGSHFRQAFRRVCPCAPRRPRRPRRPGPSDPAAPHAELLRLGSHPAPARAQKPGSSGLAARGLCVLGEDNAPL
# Chain of D(2) dopamine receptor (Homo sapiens) (P14416 whole entry, looked up): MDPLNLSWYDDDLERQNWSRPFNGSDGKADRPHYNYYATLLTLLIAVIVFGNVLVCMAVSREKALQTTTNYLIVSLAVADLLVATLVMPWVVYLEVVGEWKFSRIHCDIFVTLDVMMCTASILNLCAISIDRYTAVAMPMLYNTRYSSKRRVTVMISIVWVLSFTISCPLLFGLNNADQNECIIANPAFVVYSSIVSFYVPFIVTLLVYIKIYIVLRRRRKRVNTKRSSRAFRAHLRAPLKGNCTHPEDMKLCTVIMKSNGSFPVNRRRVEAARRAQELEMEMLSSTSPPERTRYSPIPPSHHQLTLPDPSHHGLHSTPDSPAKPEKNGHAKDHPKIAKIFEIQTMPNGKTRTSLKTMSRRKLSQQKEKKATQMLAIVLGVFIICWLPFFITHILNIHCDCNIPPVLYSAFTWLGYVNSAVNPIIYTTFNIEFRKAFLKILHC
# Chain of Muscarinic acetylcholine receptor M1 (Homo sapiens) (P11229 whole entry, looked up): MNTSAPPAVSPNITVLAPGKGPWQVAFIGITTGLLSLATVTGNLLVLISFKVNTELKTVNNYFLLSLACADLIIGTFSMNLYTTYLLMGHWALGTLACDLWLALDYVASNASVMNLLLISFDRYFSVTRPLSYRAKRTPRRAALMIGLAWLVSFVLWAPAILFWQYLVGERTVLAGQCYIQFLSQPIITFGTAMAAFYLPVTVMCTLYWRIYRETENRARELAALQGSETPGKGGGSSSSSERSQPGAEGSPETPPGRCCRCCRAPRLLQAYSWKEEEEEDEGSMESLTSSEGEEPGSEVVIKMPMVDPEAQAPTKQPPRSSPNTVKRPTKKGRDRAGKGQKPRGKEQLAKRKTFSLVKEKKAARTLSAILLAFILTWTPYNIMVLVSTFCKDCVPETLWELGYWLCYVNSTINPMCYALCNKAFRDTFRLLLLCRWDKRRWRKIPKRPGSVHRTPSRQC
# Chain of Gonadotropin-releasing hormone receptor (Homo sapiens) (P30968 whole entry, looked up): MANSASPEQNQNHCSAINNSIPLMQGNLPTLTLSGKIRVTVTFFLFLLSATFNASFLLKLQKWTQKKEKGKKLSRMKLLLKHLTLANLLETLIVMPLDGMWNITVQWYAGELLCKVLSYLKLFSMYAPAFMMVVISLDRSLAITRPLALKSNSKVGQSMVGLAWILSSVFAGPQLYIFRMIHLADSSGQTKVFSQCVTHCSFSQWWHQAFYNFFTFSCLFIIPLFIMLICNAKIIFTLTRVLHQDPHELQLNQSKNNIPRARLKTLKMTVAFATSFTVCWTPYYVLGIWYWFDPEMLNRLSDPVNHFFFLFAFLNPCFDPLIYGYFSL
SMILES,Potency [1],Potency [2],Potency [3],Potency [4],Potency [5],Potency [6],Potency [7],Potency [8],Potency [9],Potency [10],Potency [11],Potency [12],Potency [13],Potency [14],Potency [15],Potency [16],Potency [17],Potency [18],Potency [19],Potency [20]
O=C1C=CC(=O)O1,inactive,inactive,inactive,inactive,inactive,inactive,inactive,inactive,inactive,inactive,inactive,inactive,inactive,inactive,inactive,inactive,inactive,inactive,inactive,inactive
CCCCCCCCC(=O)OCC,inactive,inactive,inactive,inactive,inactive,inactive,inactive,inactive,inactive,inactive,inactive,inactive,inactive,inactive,inactive,inactive,inactive,inactive,inactive,inactive
C=CC(O)CCCCC (stereo not given),inactive,inactive,inactive,inactive,inactive,inactive,inactive,inactive,inactive,inactive,inactive,inactive,inactive,inactive,inactive,inactive,inactive,inactive,inactive,inactive
CCC(=O)OCc1ccc(OC)cc1,inactive,inactive,inactive,inactive,inactive,inactive,inactive,inactive,inactive,inactive,inactive,inactive,inactive,inactive,inactive,inactive,inactive,inactive,inactive,inactive
Cc1ccc(N=Nc2c(O)ccc3ccccc23)c(C)c1,inactive,2.66 µM (active),inactive,inactive,inactive,inactive,inactive,inactive,inactive,inactive,inactive,inactive,inactive,inactive,inactive,inactive,inactive,inactive,inactive,inactive
CC(S)C(=O)NCC(=O)O (stereo not given),inactive,inactive,inactive,inactive,inactive,inactive,inactive,inactive,inactive,inactive,inactive,inactive,inactive,inactive,inactive,inactive,inactive,inactive,inactive,inactive
O=C1Nc2ccccc2C1=O,inactive,inactive,inactive,inactive,inactive,inactive,inactive,inactive,inactive,inactive,inactive,inactive,inactive,inactive,inactive,inactive,inactive,inactive,inactive,inactive
